Laboratory results from the supplement of paper PMC10849652.
The full data set covers some 7,900 targets. This sample favours those with a hit. About 0.6% of all pairs of compound and target were hits.

Compound: CCCS(=O)(=O)Nc1ccc(F)c(C(=O)c2c[nH]c3ncc(-c4ccc(Cl)cc4)cc23)c1F [vemurafenib]
Experiment: log2 fold change, soluble protein after heating vs DMSO (PISA); higher = thermal stabilisation; K562 cells, 10 uM, 30 min; active = over 0.2 and 3.5 SD of the protein, either way, in both replicates (recomputed)
Method in brief: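 Soluble protein was quantified by TMTpro 16plex LC-MS/MS after channel sums were equalised. It was obtained as the supernatant after 21,000xg for 90 min from pooled aliquots of K562 cells (2×10^6 cells/mL, 10 μM compound, 30 min) heated for 3 min across 48°C-58°C and extracted in PBS with 0.5% NP-40 at 4°C. Thermal stability values are relative to control samples and come from duplicates. They are given as log2 fold changes.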

UniProt P0CAP2, sequence (P0CAP2 whole entry, looked up): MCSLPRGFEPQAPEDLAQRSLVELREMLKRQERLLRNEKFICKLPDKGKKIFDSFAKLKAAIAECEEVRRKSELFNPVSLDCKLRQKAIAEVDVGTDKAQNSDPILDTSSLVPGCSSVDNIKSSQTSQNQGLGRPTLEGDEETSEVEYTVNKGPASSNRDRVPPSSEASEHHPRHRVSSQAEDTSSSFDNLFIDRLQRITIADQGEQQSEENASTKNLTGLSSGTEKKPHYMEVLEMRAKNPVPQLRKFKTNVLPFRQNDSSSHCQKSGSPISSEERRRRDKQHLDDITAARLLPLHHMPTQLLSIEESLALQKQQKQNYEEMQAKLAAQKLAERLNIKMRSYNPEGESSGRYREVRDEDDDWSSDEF
UniProt Q5JVF3, sequence (Q5JVF3 whole entry, looked up): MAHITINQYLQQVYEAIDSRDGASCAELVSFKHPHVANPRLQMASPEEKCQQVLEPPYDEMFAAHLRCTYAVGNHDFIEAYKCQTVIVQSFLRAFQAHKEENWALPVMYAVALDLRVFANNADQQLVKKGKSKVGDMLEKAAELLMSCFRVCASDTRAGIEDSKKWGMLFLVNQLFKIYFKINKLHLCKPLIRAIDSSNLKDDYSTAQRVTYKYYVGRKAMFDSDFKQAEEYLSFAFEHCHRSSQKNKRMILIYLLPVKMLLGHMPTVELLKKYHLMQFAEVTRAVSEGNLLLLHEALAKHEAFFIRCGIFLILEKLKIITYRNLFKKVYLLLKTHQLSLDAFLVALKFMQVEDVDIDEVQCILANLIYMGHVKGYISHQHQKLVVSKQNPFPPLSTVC
UniProt Q9BRP1, sequence (Q9BRP1 whole entry, looked up): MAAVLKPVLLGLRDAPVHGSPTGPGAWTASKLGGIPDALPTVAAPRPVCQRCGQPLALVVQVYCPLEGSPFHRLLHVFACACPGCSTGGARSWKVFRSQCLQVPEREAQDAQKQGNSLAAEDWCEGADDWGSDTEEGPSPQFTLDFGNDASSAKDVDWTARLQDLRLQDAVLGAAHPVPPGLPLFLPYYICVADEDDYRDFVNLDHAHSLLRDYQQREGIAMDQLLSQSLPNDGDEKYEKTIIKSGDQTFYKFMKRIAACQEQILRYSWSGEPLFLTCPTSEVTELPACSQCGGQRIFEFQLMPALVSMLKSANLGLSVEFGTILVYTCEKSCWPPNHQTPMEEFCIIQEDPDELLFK
UniProt P51665, sequence (P51665 whole entry, looked up): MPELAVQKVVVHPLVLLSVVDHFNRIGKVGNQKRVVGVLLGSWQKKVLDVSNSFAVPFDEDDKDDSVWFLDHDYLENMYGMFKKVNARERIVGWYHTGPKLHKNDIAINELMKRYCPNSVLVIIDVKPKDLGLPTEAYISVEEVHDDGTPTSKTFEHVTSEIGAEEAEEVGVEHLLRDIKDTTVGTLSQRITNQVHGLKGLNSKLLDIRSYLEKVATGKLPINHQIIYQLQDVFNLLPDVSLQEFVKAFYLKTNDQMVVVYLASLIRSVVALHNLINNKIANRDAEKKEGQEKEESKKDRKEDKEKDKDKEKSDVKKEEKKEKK
UniProt Q16537, sequence (Q16537 whole entry, looked up): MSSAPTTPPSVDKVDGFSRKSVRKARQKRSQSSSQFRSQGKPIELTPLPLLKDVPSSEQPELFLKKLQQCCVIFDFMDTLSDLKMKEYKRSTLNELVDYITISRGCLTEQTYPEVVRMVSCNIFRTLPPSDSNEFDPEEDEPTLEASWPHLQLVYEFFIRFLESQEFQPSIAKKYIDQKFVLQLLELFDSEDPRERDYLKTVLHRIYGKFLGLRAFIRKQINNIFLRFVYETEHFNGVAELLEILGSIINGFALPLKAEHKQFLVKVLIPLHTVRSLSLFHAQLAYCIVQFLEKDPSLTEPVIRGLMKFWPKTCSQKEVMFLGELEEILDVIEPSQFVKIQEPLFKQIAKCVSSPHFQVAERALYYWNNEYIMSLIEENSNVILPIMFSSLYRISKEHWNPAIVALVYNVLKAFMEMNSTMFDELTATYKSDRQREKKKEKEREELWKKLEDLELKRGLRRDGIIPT
UniProt Q99541, sequence (Q99541 whole entry, looked up): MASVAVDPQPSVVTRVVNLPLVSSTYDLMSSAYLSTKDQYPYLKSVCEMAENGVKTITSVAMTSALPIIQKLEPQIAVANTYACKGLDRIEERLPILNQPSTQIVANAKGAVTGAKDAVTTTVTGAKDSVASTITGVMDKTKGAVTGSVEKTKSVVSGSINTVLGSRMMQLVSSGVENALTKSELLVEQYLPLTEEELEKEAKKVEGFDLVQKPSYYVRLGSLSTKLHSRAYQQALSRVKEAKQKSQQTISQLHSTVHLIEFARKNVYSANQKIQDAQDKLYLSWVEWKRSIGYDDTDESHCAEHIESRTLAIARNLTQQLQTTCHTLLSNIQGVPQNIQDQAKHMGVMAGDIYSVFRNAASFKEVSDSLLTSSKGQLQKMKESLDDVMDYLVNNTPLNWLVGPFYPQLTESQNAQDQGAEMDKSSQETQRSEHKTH
UniProt Q93096, sequence (Q93096 whole entry, looked up): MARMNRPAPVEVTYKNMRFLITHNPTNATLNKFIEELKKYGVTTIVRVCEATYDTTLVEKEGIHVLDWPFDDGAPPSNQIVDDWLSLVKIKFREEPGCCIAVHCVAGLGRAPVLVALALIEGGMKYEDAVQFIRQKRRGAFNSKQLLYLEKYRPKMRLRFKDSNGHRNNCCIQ
UniProt Q6GMV3, sequence (Q6GMV3 whole entry, looked up): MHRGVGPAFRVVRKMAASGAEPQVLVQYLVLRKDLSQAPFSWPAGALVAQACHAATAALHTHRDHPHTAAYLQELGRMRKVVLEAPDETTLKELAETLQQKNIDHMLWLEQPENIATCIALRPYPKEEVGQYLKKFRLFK
UniProt Q13131, sequence (Q13131 whole entry, looked up): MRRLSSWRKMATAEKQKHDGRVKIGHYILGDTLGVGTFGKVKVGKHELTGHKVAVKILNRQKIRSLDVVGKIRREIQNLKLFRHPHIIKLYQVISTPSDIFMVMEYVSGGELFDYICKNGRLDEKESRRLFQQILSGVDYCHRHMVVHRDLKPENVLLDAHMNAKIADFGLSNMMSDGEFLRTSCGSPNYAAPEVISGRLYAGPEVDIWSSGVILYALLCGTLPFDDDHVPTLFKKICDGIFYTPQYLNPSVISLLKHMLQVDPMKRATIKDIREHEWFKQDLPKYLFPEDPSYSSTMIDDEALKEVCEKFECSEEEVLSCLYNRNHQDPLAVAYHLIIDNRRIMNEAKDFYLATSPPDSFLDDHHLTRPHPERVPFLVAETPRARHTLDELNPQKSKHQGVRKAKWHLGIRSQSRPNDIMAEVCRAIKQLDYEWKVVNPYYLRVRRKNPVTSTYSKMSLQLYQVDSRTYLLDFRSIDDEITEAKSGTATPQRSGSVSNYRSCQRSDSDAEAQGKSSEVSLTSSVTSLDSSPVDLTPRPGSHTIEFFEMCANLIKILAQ
UniProt O15305, sequence (O15305 whole entry, looked up): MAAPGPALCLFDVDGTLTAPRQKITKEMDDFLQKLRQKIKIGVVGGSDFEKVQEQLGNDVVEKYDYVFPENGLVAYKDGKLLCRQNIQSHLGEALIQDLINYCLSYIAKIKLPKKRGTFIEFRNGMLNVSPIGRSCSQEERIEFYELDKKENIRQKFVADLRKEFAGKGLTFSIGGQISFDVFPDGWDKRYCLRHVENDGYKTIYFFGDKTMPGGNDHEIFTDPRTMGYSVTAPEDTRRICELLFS
UniProt Q9Y478, sequence (Q9Y478 whole entry, looked up): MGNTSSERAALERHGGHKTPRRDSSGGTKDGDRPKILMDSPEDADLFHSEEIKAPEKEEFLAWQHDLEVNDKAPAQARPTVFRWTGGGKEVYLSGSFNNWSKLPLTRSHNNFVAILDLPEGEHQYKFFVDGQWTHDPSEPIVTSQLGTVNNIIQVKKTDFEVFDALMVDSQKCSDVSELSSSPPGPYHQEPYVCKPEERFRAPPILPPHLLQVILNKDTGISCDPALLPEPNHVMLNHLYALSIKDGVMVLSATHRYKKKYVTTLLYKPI
UniProt O00408, sequence (O00408 whole entry, looked up): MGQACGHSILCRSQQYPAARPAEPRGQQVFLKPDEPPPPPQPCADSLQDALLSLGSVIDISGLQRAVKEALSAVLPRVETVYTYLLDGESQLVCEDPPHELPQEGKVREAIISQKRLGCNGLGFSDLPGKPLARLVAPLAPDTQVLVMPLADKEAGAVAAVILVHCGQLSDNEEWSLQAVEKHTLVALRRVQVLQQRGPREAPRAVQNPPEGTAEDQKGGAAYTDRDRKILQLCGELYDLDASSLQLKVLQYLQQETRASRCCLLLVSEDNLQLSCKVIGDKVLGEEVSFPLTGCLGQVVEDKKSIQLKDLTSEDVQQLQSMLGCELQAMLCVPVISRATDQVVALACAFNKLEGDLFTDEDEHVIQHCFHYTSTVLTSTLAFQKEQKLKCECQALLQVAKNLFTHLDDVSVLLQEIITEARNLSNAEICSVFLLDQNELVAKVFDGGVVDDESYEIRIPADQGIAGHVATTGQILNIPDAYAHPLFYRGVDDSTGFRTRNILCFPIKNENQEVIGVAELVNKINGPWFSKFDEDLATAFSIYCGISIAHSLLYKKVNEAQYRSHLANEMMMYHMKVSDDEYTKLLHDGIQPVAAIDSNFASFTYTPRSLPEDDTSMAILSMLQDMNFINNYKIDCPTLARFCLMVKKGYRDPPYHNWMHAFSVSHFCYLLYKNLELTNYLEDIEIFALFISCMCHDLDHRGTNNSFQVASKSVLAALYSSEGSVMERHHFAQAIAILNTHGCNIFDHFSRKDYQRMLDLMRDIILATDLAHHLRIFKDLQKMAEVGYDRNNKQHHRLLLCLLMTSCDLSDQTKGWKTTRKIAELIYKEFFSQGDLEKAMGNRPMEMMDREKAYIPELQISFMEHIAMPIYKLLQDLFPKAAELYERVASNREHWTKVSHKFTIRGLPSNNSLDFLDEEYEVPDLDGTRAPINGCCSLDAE
UniProt Q96A00, sequence (Q96A00 whole entry, looked up): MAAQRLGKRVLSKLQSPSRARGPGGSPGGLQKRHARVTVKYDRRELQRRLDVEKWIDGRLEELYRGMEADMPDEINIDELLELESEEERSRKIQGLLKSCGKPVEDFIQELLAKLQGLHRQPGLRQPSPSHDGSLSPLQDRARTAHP

log2 fold change, inactive:
POLR2M (UniProt P0CAP2) 0.021
PCID2 (UniProt Q5JVF3) 0.069
PMPCA (UniProt Q10713) 0.025
POLA1 (UniProt P09884) 0.064
PDE2A (UniProt O00408) 0.013
PDCD4 (UniProt Q53EL6) 0.083
PURA (UniProt Q00577) -0.111
PPP1R14A (UniProt Q96A00) -0.005
PMM2 (UniProt O15305) -0.04
PTRH2 (UniProt Q9Y3E5) -0.05
PPP2R5E (UniProt Q16537) 0.027
PFAS (UniProt O15067) 0.032
PPP2R5A (UniProt Q15172) 0.061
PHKG2 (UniProt P15735) -0.003
PKM (UniProt P14618) -0.012
PSMD12 (UniProt O00232) -0.031
PRKAR1B (UniProt P31321) 0.04
POLR2K (UniProt P53803) -0.001
PLCB3 (UniProt Q01970) 0.024
PLIN2 (UniProt Q99541) 0.01
POTEI (UniProt P0CG38) 0.08
PTP4A1 (UniProt Q93096) 0
PI4K2A (UniProt Q9BTU6) 0.023
POLR3K (UniProt Q9Y2Y1) -0.067
PEX16 isoform 2 (UniProt Q9Y5Y5) 0.071
PIGT (UniProt Q969N2) -0.008
PRKAA1 isoform 2 (UniProt Q13131) 0.025
PTRHD1 (UniProt Q6GMV3) 0.059
PPIL2 (UniProt Q13356) 0.113
PEX13 (UniProt Q92968) -0.033
PSMD2 (UniProt Q13200) -0.091
PPID (UniProt Q08752) 0.097
POLD1 (UniProt P28340) 0.033
PDCD2L (UniProt Q9BRP1) -0.038
PRKAB1 (UniProt Q9Y478) 0.031
PSMD7 (UniProt P51665) -0.073
PYGL (UniProt P06737) -0.009
